# Inconclusive results are not listed. Activity calls are given as the source filed them. Calls follow the shape of the dose curve; as a rule, active = well fitted activation curve with a large enough effect; inconclusive = small, poorly fitted or top-dose-only effect; inactive = flat fitted curve, though single readings scatter. Peptide text beside a SMILES is read from it.
# Assay: Cellular Toxicity (caspase-3) Jurkat (AID 655);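 also: cells exposed to compound for 16 h at 37 °C before reading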
# Settings: Jurkat caspase-3 activation, luminescence; series mostly up to 92.2 µM; caspase-3 activation: at the top concentration
# Description: NIH Chemical Genomics Center [NCGC]
# NIH Molecular Libraries Screening Centers Network [MLSCN]
# National Institutes of Environmental Health Sciences [NIEHS]
# National Toxicology Program [NTP]
# We have developed a 1536-well cell-based assay for quantitative high throughput screening (qHTS) against a number of cell lines to determine in vitro caspase 3/7 of small molecules. This particular assay uses the Jurkat cell line which is derived from human T cell leukemia.
# NCGC Assay Protocol Summary:
# The Caspase-Glo 3/7 assay (Promega) is a homogeneous method to measure caspase-3 and caspase-7 activities in cultured cells. The quantitation of caspase 3/7 activity is based on the cleavage of a peptide-aminoluciferin substrate. After caspase cleaves the substrate the free aminoluciferin is liberated and serves as the substrate of luciferase, which generates the light. The luminescent signal is proportional to amount of caspase 3/7 activity present.
# Using the Caspase-Glo 3/7 assay, the amount of caspase 3/7 activity was measured in the Jurkat cell line with complete culture medium following compound treatment for 16 hours. The assay was performed in opaque white 1536-well plates. In the screen, tamoxifen and doxorubicin were used as positive controls. Library compounds were measured for their ability to cause the activation of caspase 3/7 in the cell line, as reflected by an increase in luminescence signal, in a concentration-dependent manner. Data were normalized to the controls for basal activity (DMSO only) and 100% stimulation (100 uM tamoxifen). AC50 values were determined from concentration-response data modeled with the standard Hill equation.
# qHTS protocol for caspase 3/7 assay in Jurkat cells
# [Step] [Parameter] [Value] [Description]
# 1. Reagent; 5 uL; 5000 Jurkat cells/well
# 3. Controls; 23 nL; Tamoxifen 0.23 uM to 100 uM & Doxorubicin 7.0 pM to 100 uM
# 4. Time; 16 hr; 37 °C incubation
# 5. Reagent; 5 uL; Caspase-Glo 3/7 reagent
# 6. Time; 20 min; Room Temperature
# 7. Detection; Luminescence; Viewlux plate reader
# Keywords: caspase 3/7, apoptosis, Jurkat cell line, luminescence, NTPHTS, NTPHTS_NCGC, NIEHS, EPA, DSSTox, MLSMR, MLSCN, NIH Roadmap, qHTS, NCGC
# Potency is read from the fitted curve at half-maximal effect.
SMILES,caspase-3 activation,Potency
CCCc1cc(=O)[nH]c(=S)[nH]1,-1.13% (inactive),
c1ccc2[nH]c(-c3cscn3)nc2c1,-9.59% (inactive),
NS(=O)(=O)c1cc(C(=O)O)c(NCc2ccco2)cc1Cl,0.00724% (inactive),
Cc1cc(O)c2c(c1)C(=O)c1cc(O)cc(O)c1C2=O,-10.4% (inactive),
Nc1ccc(S(N)(=O)=O)cc1,0.905% (inactive),
COC(=O)[C@H](Cc1ccccc1)NC(=O)[C@@H](N)CC(=O)O (H-Asp-Phe-OMe),0.18% (inactive),
CCCCC(CC)COC(=O)C(C#N)=C(c1ccccc1)c1ccccc1 (stereo not drawn),2.37% (inactive),
COc1c2occc2cc2ccc(=O)oc12,-0.916% (inactive),
CC(=O)Nc1ccc(O)cc1,3.32% (inactive),
Cc1ccc(C)c(OCCCC(C)(C)C(=O)O)c1,-4.3% (inactive),
CS(=O)(=O)OCCCCOS(C)(=O)=O,,inactive
CN(C)c1ccc2nc3ccc(=[N+](C)C)cc-3sc2c1,-0.337% (inactive),
CCc1nc(N)nc(N)c1-c1ccc(Cl)cc1,,31.6 µM (active)
